FMDV inh: foot and mouth disease virus antiviral activity. FMDV antiviral cell-based qHTS. Potency, µM (titrated, usually from 57.9 µM), inactives show top-dose activity change, negative = inhibition, actives largely listed as inhibitors. hit rate 1.2% among 410,000; calls by dose curve; tested in HEK293T cells; further: read-out not given here; potency means the concentration at half of the fitted maximal effect; on the % scale 0 is the no-effect control and ±100 the full control effect; nearly all actives have a fitted effect of over 45% in size
Sm TGR inh: inhibitors of Schistosoma mansoni thioredoxin glutathione reductase. hit rate 3% among 360,000. Q962Y6. Potency, µM (highest dose often 114 µM), for inactives: at the top dose activity change, negative = inhibition, most hits filed as inhibitors. purified TGR, DTNB reduction, TNB absorbance 405 nm; active means well fitted inhibition curve with a large enough effect; inconclusive means small, poorly fitted or top-dose-only effect; inactive means no such curve, though single readings can be large or run the other way; further: potency means the concentration at half of the fitted maximal effect; on the % scale 0 is the no-effect control and ±100 the full control effect; nearly all actives have a fitted effect of over 60% in size
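TGR 20 nM + NADPH 100 uM (dispensed conc.), cpd preinc 15 min RT; start with NADPH (500 uM addition) then DTNB (15 mM addition). Kinetic TNB absorbance, 405 nm filter. Four-parameter Hill fit across titration.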
Shiga toxin inh: Shiga toxin inhibition. AID 2315. inhibition, % at 38.7 µM. hit rate 9.2% among 290,000. Vero cells, Shiga toxin protein synthesis inhibition reporter; in the data active means inhibition mostly above about 28%, no sharp cut-off; inactive means mostly below about 43%; further: 0% is about no effect
CHX counter: counter-screen for Shiga toxin inhibitors: cycloheximide protein synthesis inhibition; cell reporter, cycloheximide protein synthesis inhibition counterscreen; max response, %; hit rate 12% among 300,000; AID 2314; in the data active means max response mostly above about 13%, no sharp cut-off; inactive means mostly below about 14%; further: read at 38.3 µM for the half of the compounds with a filed dose; 0% is about no effect
Active calls of the source: *; ? = inconclusive; nt = no result given; [ ] = another dose, or the depositor's remark. Hits are enriched below; roughly 12% of the tested compounds scored in any of these assays.

SMILES	FMDV inh	Sm TGR inh	Shiga toxin inh	CHX counter
Cc1ccc(C)c(NC(=O)Cn2cc(C(=O)c3cccs3)c3ccccc32)c1	?	1.5%	nt	nt
Cc1cc(NC(=O)c2noc3c2CCCCC3)nn1Cc1ccc(Cl)cc1	16.3%	-6.6%	33.3	11.0
Cc1ccc2c(Cl)cc(Cl)c(OCC(=O)N3CCOCC3)c2n1	-17.2%	-17.7%	nt	nt
O=C(N/N=C/c1cccs1)c1cc(-c2ccc3ccccc3c2)n[nH]1	0.0%	-4.4%	54.1*	39.2*
O=C(CCSCc1ccc(Cl)cc1)NC1CCCC1	-11.8%	-3.4%	-9.2	-2.4
Cc1ccc(-n2ncc3c2CCCC3NC(=O)c2ocnc2C)cc1C (stereo not given)	?	-5.7%	-10.2	5.5
O=C(NCC1COc2ccccc2O1)c1cn(Cc2ccc(F)cc2)nn1 (stereo not given)	1.0%	6.2%	18.6	-3.9
O=C(NCc1ccc(F)cc1)c1noc2c1CCCCC2	31.9%	1.8%	31.9	20.8*
CCOC(=O)N1CCN(C(=O)Nc2ccc3nc(-c4ccccn4)c(-c4ccccn4)nc3c2)CC1	-15.3%	-2.9%	-3.0	0.6
CCOC(=O)c1[nH]c(C)c(CCC(=O)NCc2ccc(N(C)C)cc2)c1C	-6.5%	0.5%	nt	nt
O=C(Nc1ccc2c(c1)nc1n2CCOC1)c1ccccc1	10.7%	-0.5%	93.6*	31.3*
Cc1cc(C)cc(N2C(=O)NC(=O)/C(=C\c3cccn3-c3ccc(Cl)cc3)C2=O)c1	8.91µM*	?	14.5	10.7
CCOC(=O)c1[nH]c2ccccc2c1NC(C)=O	-13.2%	-0.4%	-6.9	-3.7
CCOc1ccc(N2CC(c3nc4ccccc4n3CCCOc3ccccc3)CC2=O)cc1 (stereo not given)	?	7.5%	nt	nt
CCSc1ncc(/C=N/Nc2ccc(F)cc2)n1C	8.6%	-6.7%	52.4*	30.5*
CCc1ccc(-n2c(=O)c3c4c(sc3n(CC(=O)c3ccc(F)cc3)c2=O)CCC4)cc1	-21.5%	1.1%	nt	nt
O=C(O)c1cccc(-c2ccc(/C=c3/sc4nc5ccccc5n4c3=O)o2)c1	23.4%	-26.4%	69.8*	44.3*
COc1ccc(C)cc1NC(=O)Nc1ccccc1OCc1cc(=O)n2ccccc2n1	-12.5%	0.1%	nt	nt
O=C(CSc1nnc(-c2ccncc2)o1)N1CCCCCC1	37.7%	-29.1%[57.1 µM]	33.7	9.9
COc1cc(NC(=O)Cc2ccccc2)nc(OC)n1	8.3%	2.6%	30.9	-0.9
Cc1ccc(NC(=O)CN2C(=O)CCc3ccccc32)cc1C	4.2%	-8.9%	nt	nt
COc1ccc(Nc2oc(COc3cccc(C)c3)nc2C#N)cc1	27.3%	-15.4%	76.3*	60.4*
Cc1ccc(Cn2cc(CCC(=O)NC3CCC(C)CC3)c3ccccc32)cc1 (stereo not given)	2.2%	7.8%	nt	nt
CCCCOC(=O)c1ccccc1N	-8.1%	nt	nt	nt
Cc1c(C(=O)O)oc2ccc(S(=O)(=O)N3CCCC3)cc12	-10.8%	0.0%	-5.5	5.6
SMILES	FMDV inh	Sm TGR inh	Shiga toxin inh	CHX counter
O=C(O)c1ccc(NC(=O)c2cn(-c3ccccc3)nc2-c2ccccc2)cc1	12.1%	nt	55.6*	21.1*
Cc1ccccc1Nc1nc(N)nc(COC(=O)/C=C/c2ccco2)n1	2.5%	12.6µM*	-5.6	-1.6
N#Cc1c(/N=C/c2ccco2)sc2c1CCCCC2	-28.7%	-20.3%	124.9	34.9*
Cc1[nH]c2ccccc2c1Cc1nnc(SCC(N)=O)o1	-10.8%	44.7µM*	-2.1	-2.3
COc1ccc(NC(=O)CCN2CCCC(C)C2)cc1 (stereo not given)	-14.6%	89.1µM*	-7.7	3.2
COc1cc(NC(=O)CCc2c(C)n(C)c3cc(-c4ccccc4C)nn3c2=O)cc(OC)c1OC	-19.6%	0.1%	nt	nt
CCc1ccc(NC(=O)NC2CCCCCCC2)cc1	13.4%	-0.4%	119.1*	53.3*
Cc1ccc(Nc2nc(N)nc(CN3CCCCCC3)n2)cc1	14.7%	39.8µM*	10.1	-1.1
O=C(Nc1ccc2oc(=O)ccc2c1)c1cc2ccccc2o1	42.9%	3.5%	53.7*	35.3*
O=C(NCCOc1ccccc1)C(=O)c1c[nH]c2ccccc12	49.7%	9.4%	43.6	20.4*
Cc1ccc(/C(N)=N/OC(=O)CCCc2ccccc2)cc1	11.6%	-2.7%	42.7*	56.5*
O=C1/C(=C/c2cccnc2)SC(=S)N1Nc1ccccc1	-15.5%	2µM*	-3.1	-0.3
Cc1cc(C(=O)NC2Cc3ccccc3C2)c(C)o1	64.5%	-29.1%	66.4*	56.8*
O=C(OCc1nnc(-c2ccc(Cl)cc2)o1)c1ccncc1	13.7%	3.2%	20.8	5.1
Cc1cccc(NC(=O)C2CCCN(S(=O)(=O)c3cccc4nonc34)C2)c1C (stereo not given)	3.6%	-6.8%	nt	nt
Cc1ccc(/C=N/NC(=O)c2ccc3c(c2)OCCO3)s1	23.9%	2.2%	55.2*	37.9*
CCn1ccc2cc(S(=O)(=O)N3CCCN(C(=O)NCCOC)CC3)ccc21	-8.4%	?	nt	nt
CN=c1scc(-c2ccc(Br)cc2)n1C	-6.4%	4.0%	-10.8	2.5
O=C(CN1Cc2ccccc2OC(c2ccccc2F)C1)NC(c1ccccn1)C(F)(F)F (stereo not given)	-18.3%	nt	nt	nt
COC(=O)c1ccc(N2CCN(c3ccccc3)CC2)c(NC(=O)C2CC2)c1	0.0%	-17.9%	-3.7	-2.5
CCC(=O)N1CCc2cc(CNS(=O)(=O)c3cc(Cl)ccc3OC)ccc21	54.4%	2.4%	nt	nt
CC(=O)N1CCC2(CCCN(c3ccccc3)C2)CC1	-4.2%	nt	nt	nt
C=CCOc1c(/C=N\NC(N)=O)cccc1OC	-16.6%	-10.0%	-3.0	1.0
O=C(CN1C(=O)c2ccccc2S1(=O)=O)c1ccc2c(c1)OCCO2	3.55µM*	18.6%	-20.0	-4.5
CCN(CC)c1ccc(/C=N/NC(=O)c2ccccn2)cc1	-9.7%	5.5%	44.5*	26.0*
COC(=O)/C=c1/sc2nc3ccccc3n2c1=O	1.9%	7.6%	-11.5	6.3
Cc1cc(C(=O)NCC2CCC3(CCN(Cc4ccc(F)cc4)CC3)O2)n(C)n1 (stereo not given)	-11.6%	nt	nt	nt

Screening data as filed in PubChem.
